We go through 40 molecules from the supplement of paper PMC8975748.

Molecules are shown by their SMILES. Structures can show the parent of a compound that is named as a salt. ± gives the standard deviation of the averaged measurements.

The assay relates to Saccharomyces cerevisiae BY4741 SeMeCo community. Nature of the assay: mean cell size (pixel area) (pixels); higher = larger cells. Particulars: 10 µM; 24 h; SM minimal medium. A digest of the protocol: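 A fluorescent Saccharomyces cerevisiae BY4741 community carrying four plasmids was used, with each plasmid complementing one auxotrophy and bearing a fluorescent marker. An overnight preculture at OD600 = 1.0 was diluted to OD600 = 0.3, and 70 µl went into 384-well plates acoustically predosed with drug (final 10 µM) in SM medium for 24 h. After paraformaldehyde fixation, cells were imaged by automated confocal microscopy and analysed in Harmony, giving the mean cell pixel area per well. Each value is the average of 3 replicates. Same SeMeCo high-content imaging drug screen: Selleck FDA-approved drugs at 10 µM, 24 h in SM medium, 384-well plates, 3 replicates.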
In turn, `C[C@H]1O[C@@H](O[C@H]2[C@@H](O)C[C@H](O[C@H]3[C@@H](O)C[C@H](O[C@H]4CC[C@@]5(C)[C@H](CC[C@@H]6[C@@H]5C[C@@H](O)[C@]5(C)[C@@H](C7=CC(=O)OC7)CC[C@]65O)C4)O[C@@H]3C)O[C@@H]2C)C[C@H](O)[C@@H]1O` [Digoxin] returned a mean cell size of 12.4 ± 0.22.
With `CC(C)[N+](C)(CCOC(=O)C1c2ccccc2Oc2ccccc21)C(C)C` [Propantheline bromide], the mean cell size was found to be 12.5 ± 0.22.
Under `CCC1(C)CC(=O)NC1=O` (stereo not given) [Ethosuximide] stands 12.6 ± 0.19.
Consider `CCCCCCCCCCCC(=O)O` [Lauric Acid], for which the mean cell size came to 12.2 ± 0.16.
In turn, `CC[C@H](C)C[C@H](C)CCCCCCCCC(=O)N[C@H]1C[C@@H](O)[C@@H](NCCN)NC(=O)[C@@H]2[C@@H](O)CCN2C(=O)[C@H]([C@H](O)CCN)NC(=O)[C@H]([C@H](O)[C@@H](O)c2ccc(O)cc2)NC(=O)[C@@H]2C[C@@H](O)CN2C(=O)[C@H]([C@@H](C)O)NC1=O` [Caspofungin Acetate] had a mean cell size of 12.17 ± 0.068.
In turn, `CN(C)c1ccc(O)c2c1C[C@H]1C[C@H]3[C@H](N(C)C)C(O)=C(C(N)=O)C(=O)[C@@]3(O)C(O)=C1C2=O` [Minocycline HCl] showed a mean cell size of 12.2 ± 0.13.
`OCCOc1ccc(/C(=C(/CCCl)c2ccccc2)c2ccccc2)cc1` [Ospemifene] came in with a mean cell size of 12.7 ± 0.24.
With `COc1ccc(C(=O)NCc2ccc(OCCN(C)C)cc2)cc1OC` [Itopride hydrochloride] the figure was 12.4 ± 0.13; with `CN1CCC(=C2c3ccccc3CCc3sccc32)CC1` [Pizotifen Malate], 12.5 ± 0.16; with `Cn1nnnc1SCC1=C(C(=O)O)N2C(=O)[C@@H](NC(=O)[C@H](OC=O)c3ccccc3)[C@H]2SC1` [Cefamandole nafate], 12.6 ± 0.23.
Turning to `CCCSc1ccc2[nH]c(NC(=O)OC)nc2c1` [Albendazole], the mean cell size is 12.59 ± 0.075.
`CN[C@@H]1[C@@H](O)[C@@H](O[C@@H]2[C@@H](O)[C@H](O[C@H]3O[C@H](CN)[C@@H](O)[C@H](O)[C@H]3O)[C@@H](N)C[C@H]2NC(=O)[C@@H](O)CN)OC[C@]1(C)O` [Isepamicin Sulphate] had a mean cell size of 12.1 ± 0.21.
For the molecule `O=C(O)c1cc(-c2ccc(F)cc2F)ccc1O` [Diflunisal], the mean cell size was 13.1 ± 0.14.
With `Cc1[nH]c(=O)c(C#N)cc1-c1ccncc1` [Milrinone], the mean cell size was determined as 12.4 ± 0.18.
The molecule `Cc1ccc(Sc2ccccc2N2CCNCC2)c(C)c1` gave a mean cell size of 12.22 ± 0.086.
As to `CC(=O)NO` [Acetohydroxamic acid], the mean cell size is 12.5 ± 0.15.
With `CC(=O)[C@H]1CC[C@H]2[C@@H]3CC=C4C[C@@H](O)CC[C@]4(C)[C@H]3CC[C@]12C` [Pregnenolone] the figure was 12.46 ± 0.12; with `CS(=O)(=O)Nc1ccc([N+](=O)[O-])cc1Oc1ccccc1` [Nimesulide], 12.5 ± 0.22; with `COc1cccc(-c2c(C)n(Cc3c(F)cccc3C(F)(F)F)c(=O)n(C[C@H](NCCCC(=O)O)c3ccccc3)c2=O)c1F` [Elagolix Sodium], 12.5 ± 0.27.
On to `CN1CCN(C2=Nc3cc(Cl)ccc3Nc3ccccc32)CC1` [Clozapine], for which the mean cell size was determined as 12.4 ± 0.21.
On to `COc1ccc(NS(=O)(=O)c2ccc(N)cc2)nn1` [Sulfamethoxypyridazine], for which the mean cell size was 12.2 ± 0.35.
Turning to `C[C@]12CC[C@@H]3c4ccc(O)cc4C[C@@H](CCCCCCCCC[S+]([O-])CCCC(F)(F)C(F)(F)F)[C@H]3[C@@H]1CC[C@@H]2O` (stereo not given in full) [Fulvestrant], the mean cell size is 12.4 ± 0.074.
Molecule `CC1(C)S[C@@H]2[C@H](NC(=O)COc3ccccc3)C(=O)N2[C@H]1C(=O)O` [Penicillin V potassium salt] showed a mean cell size of 11.8 ± 0.2.
Molecule `Cc1onc(-c2ccccc2)c1-c1ccc(S(N)(=O)=O)cc1` [Valdecoxib] displayed a mean cell size of 12.3 ± 0.17.
Under `CO[C@H]1O[C@@H]2O[C@@]3(C)CC[C@H]4[C@H](C)CC[C@@H]([C@H]1C)[C@@]24OO3` [Artemether] stands 12.05 ± 0.027; under `NC12CC3CC(CC(C3)C1)C2` [Amantadine HCl], 12.6 ± 0.17; under `C=CC[N+]1([C@H]2C[C@H]3[C@@H]4CC[C@H]5C[C@H](O)[C@@H](N6CCOCC6)C[C@]5(C)[C@H]4CC[C@]3(C)[C@H]2OC(C)=O)CCCC1` [Rocuronium Bromide], 12.44 ± 0.065.
Regarding `CCn1cc(C(=O)O)c(=O)c2cnc(N3CCNCC3)nc21` [Pipemidic acid], the mean cell size was 12 ± 0.14.
`CN(C)CCCN1c2ccccc2Sc2ccccc21` [Promazine hydrochloride]: the mean cell size was 12.5 ± 0.15.
`C=C[C@]1(C)C[C@@H](OC(=O)CS[C@@H]2C[C@H]3CC[C@@H](C2)N3C)[C@]2(C)[C@H](C)CC[C@]3(CCC(=O)[C@H]32)[C@@H](C)[C@@H]1O` [Retapamulin]: the mean cell size worked out at 12.42 ± 0.093.
As to `C=C[C@]1(C)C[C@@H](OC(=O)CSC(C)(C)CNC(=O)[C@H](N)C(C)C)[C@]2(C)[C@H](C)CC[C@]3(CCC(=O)[C@H]32)[C@@H](C)[C@@H]1O` [Valnemulin HCl], the mean cell size came out at 12.3 ± 0.19.
Turning to `COCCCN1CCC(NC(=O)c2cc(Cl)c(N)c3c2OCC3)CC1` [Prucalopride], the mean cell size turned out to be 12.6 ± 0.1.
Regarding `Nc1ccc(S(=O)(=O)Nc2ncccn2)cc1` [Sulfadiazine], the mean cell size is 12.34 ± 0.084.
Molecule `CC(C)(C)C(=O)OCOC(=O)[C@@H]1N2C(=O)[C@@H](/N=C/N3CCCCCC3)[C@H]2SC1(C)C` [Pivmecillinam hydrochloride] showed a mean cell size of 12.3 ± 0.13.
Molecule `CC(C)(O/N=C(\C(=O)N[C@@H]1C(=O)N2C(C(=O)[O-])=C(C[n+]3ccccc3)CS[C@H]12)c1csc(N)n1)C(=O)O` [Ceftazidime] yielded a mean cell size of 12 ± 0.14.
For `Cc1cc(-c2ccc(/N=N/c3ccc4c(S(=O)(=O)O)cc(S(=O)(=O)O)c(N)c4c3O)c(C)c2)ccc1/N=N/c1ccc2c(S(=O)(=O)O)cc(S(=O)(=O)O)c(N)c2c1O` [Evans Blue], the mean cell size is 13.5 ± 0.98.
`CN[C@H](CC(C)C)C(=O)N[C@H]1C(=O)N[C@@H](CC(N)=O)C(=O)N[C@H]2C(=O)N[C@H]3C(=O)N[C@H](C(=O)N[C@H](C(=O)O)c4cc(O)cc(O)c4-c4cc3ccc4O)[C@H](O)c3ccc(c(Cl)c3)Oc3cc2cc(c3O[C@@H]2O[C@H](CO)[C@@H](O)[C@H](O)[C@H]2O[C@H]2C[C@](C)(N)[C@H](O)[C@H](C)O2)Oc2ccc(cc2Cl)[C@H]1O` [Vancomycin]: the mean cell size worked out at 12.3 ± 0.13.
On to `NNc1nncc2ccccc12` [Hydralazine HCl], for which the mean cell size stood at 11.8 ± 0.14.
Under `Cc1c(C(N)=O)cc([N+](=O)[O-])cc1[N+](=O)[O-]` [Dinitolmide] stands 12.4 ± 0.22; under `COc1ccc2cc3[n+](cc2c1OC)CCc1cc2c(cc1-3)OCO2` [Berberine chloride], 12.5 ± 0.26.
